In PubChem BioAssay AID1377 (University of Pittsburgh Molecular Library Screening Center, 2008):
Out of some 220,000 compounds screened, about 830 (0.38%) were called active. The sample as a whole holds a higher share of actives than the screen did. A number with no mark means an inactive call.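 How the source made its calls: active means activation, scaled between plate controls, above about 75% (limit read from the data); inactive means activation under that limit.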

Test: rescue of L929 cells from zVAD death – primary screen (AID 1377);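 further: 0% = zVAD with DMSO and 100% = DMSO alone without zVAD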
Conditions: L929 zVAD necroptosis rescue, ATP luminescence, 24 h; at 10 µM; with zVAD 60 µM; stronger effect = higher value

Row | Compound | viability rescue
1 | CN1CCN(/N=C/c2c[nH]c3ccccc23)CC1 | -0.46%
2 | COC(=O)C(c1ccccc1)N1CCCCCC1 (stereo not given) | 0.41%
3 | CCCC[N+]1(C)C2CC(OC(=O)C(CO)c3ccccc3)CC1C1OC12 (stereo not given) | -0.33%
4 | CC1C2Cn3c(nc4ccccc43)C1N(C)O2 (stereo not given) | 0.4%
5 | COC(=O)N1C(c2ccccc2)C1c1ccccc1 (stereo not given) | 83.8% (active)
